Test results reported in PubChem BioAssay (EPA / NIEHS).
Results filed as inconclusive are left out. Calls of active or inactive are those of the source. Rule for the calls: active = hit-call score of the fitted dose curve at least 0.9, where 1 is the maximum; inconclusive = response in the unintended direction; inactive = score below 0.9.

What follows are compounds tested against Androgen receptor (Homo sapiens) (UniProt P10275) (assay: ATG_AR_TRANS: Attagene TRANS-FACTORIAL HepG2 Assay for human Androgen Receptor (AR) (AID 2282973)). Settings: HepG2 Attagene TRANS-FACTORIAL AR reporter transcription.
Chain of Androgen receptor (Homo sapiens) (P10275 whole entry, looked up, the tested form may be a part): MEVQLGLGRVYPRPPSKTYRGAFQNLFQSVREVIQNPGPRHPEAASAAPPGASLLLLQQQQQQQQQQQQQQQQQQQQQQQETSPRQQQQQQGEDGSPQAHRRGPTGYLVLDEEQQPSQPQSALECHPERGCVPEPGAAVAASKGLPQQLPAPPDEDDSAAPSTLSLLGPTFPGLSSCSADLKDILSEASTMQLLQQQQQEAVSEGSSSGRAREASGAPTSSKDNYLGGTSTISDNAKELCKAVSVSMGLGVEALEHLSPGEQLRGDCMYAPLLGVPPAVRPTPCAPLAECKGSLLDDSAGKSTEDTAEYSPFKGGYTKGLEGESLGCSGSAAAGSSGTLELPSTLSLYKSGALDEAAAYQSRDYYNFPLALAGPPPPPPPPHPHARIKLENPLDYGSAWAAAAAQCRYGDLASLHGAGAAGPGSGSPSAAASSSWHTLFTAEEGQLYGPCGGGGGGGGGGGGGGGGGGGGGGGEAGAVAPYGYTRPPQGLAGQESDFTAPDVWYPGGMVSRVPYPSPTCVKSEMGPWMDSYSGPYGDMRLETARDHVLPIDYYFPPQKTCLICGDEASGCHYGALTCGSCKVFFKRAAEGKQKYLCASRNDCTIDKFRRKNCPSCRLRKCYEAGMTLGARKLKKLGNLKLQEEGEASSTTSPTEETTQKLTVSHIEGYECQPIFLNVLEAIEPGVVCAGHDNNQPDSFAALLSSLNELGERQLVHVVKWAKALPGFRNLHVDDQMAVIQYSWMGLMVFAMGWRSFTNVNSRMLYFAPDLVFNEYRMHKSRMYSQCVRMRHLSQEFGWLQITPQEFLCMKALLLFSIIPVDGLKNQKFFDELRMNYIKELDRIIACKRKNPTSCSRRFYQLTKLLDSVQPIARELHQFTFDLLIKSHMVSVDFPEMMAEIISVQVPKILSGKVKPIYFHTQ
Outline: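 Chimeric nuclear receptor–Gal4 activity was assessed in human HepG2 hepatocytes after 24 h chemical dosing. Induced reporter mRNA was detected via labelled RT-PCR fragments on capillary electrophoresis, and gain of signal was analysed against DMSO.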

outcome, inactive:
Nc1ccnc(=O)[nH]1, N#CCCOCCC#N, O=C(C=Cc1ccccc1)OCC=Cc1ccccc1, CCC(C)NC(N)=O (stereo unspecified), Brc1cc(Br)c(Oc2c(Br)cc(Br)c(Br)c2Br)cc1Br, CN(C)CCOC(c1ccccc1)c1ccccc1, CC1=CC(=O)c2ccccc2C1=O, COC(OC(C)=O)c1ccccc1 (stereo unspecified), Cc1cc(O)c(C(C)(C)C)cc1C(C)(C)C, C[Si](O[Si](C)(C)C)O[Si](C)(C)C, C=COC(=O)C(C)(C)CCCCCC
